Experimental data from PubChem BioAssay AID504339 (National Center for Advancing Translational Sciences (NCATS), 2011).
Out of some 390,000 compounds screened, about 17,000 (4.4%) were called active. Where a call stands in place of a potency, no number is given. Another 8% or so got no clear call; they are omitted. Calls come from the whole dose curve; as a rule, active = well fitted inhibition curve with a large enough effect; inconclusive = small, poorly fitted or top-dose-only effect; inactive = no such curve, though single readings can be large or run the other way. Many of the other results were omitted from the sample, so actives are more common in it than they were.

What follows are compounds tested against Lysine-specific demethylase 4A (Homo sapiens) (UniProt O75164) (assay: qHTS Assay for Inhibitors of JMJD2A-Tudor Domain). Details: AlphaScreen JMJD2A-Tudor / H3K4me3 peptide binding; series mostly up to 114 µM.
Chain of Lysine-specific demethylase 4A (Homo sapiens) (O75164 whole entry, looked up, the tested form may be a part): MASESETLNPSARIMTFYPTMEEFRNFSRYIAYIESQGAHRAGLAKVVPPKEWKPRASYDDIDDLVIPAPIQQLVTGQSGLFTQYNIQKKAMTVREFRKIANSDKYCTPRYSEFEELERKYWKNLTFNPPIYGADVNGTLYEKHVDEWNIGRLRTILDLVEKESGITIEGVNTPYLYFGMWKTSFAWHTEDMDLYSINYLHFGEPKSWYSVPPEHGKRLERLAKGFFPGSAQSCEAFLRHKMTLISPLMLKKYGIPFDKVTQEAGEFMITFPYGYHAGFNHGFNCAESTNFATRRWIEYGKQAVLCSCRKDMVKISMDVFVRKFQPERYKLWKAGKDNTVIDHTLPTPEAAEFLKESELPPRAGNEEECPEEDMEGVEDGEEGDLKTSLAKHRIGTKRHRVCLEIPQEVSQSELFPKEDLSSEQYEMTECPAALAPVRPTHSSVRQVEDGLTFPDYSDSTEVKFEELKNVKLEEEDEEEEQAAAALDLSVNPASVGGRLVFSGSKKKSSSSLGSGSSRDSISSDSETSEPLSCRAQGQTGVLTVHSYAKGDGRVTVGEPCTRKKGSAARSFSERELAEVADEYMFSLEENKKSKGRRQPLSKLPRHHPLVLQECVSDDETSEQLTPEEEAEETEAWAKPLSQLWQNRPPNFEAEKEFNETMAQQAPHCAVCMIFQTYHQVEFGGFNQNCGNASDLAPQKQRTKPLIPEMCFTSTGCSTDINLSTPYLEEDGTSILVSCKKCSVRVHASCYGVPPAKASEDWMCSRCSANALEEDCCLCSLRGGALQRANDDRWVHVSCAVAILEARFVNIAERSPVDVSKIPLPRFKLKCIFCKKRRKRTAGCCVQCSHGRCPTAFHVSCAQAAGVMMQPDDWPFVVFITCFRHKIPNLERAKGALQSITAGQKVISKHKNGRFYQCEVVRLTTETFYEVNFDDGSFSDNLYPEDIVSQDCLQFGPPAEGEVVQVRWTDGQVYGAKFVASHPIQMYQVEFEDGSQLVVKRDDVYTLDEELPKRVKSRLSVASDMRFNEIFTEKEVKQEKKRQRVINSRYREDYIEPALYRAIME
Note: nearly all actives have a fitted effect of over 50% in size.
Potency is the fitted concentration of half-maximal effect.

| SMILES | Potency | activity change, negative = inhibition |
| --- | --- | --- |
| Cc1cc(C)cc(NC(=O)c2cnc3sc(N4CCCC4)nn3c2=O)c1 | inactive | – |
| COc1ccc(CN2CCCC(C(=O)N3CCCCC3)C2)cc1 (stereo unspecified) | 79.4 µM (active) | – |
| Cc1nc2c(-c3ccccc3)c(C)nn2c(C)c1CCC(=O)NCCc1ccccc1 | inactive | – |
| Cc1ccc(C)c(N2CCN(C(=O)Cc3c(C(=O)O)c(C)cn3C)CC2)c1 | inactive | – |
| O=C(O)c1ccccc1N=N/C(=N/Nc1cc(S(=O)(=O)O)ccc1O)c1ccccc1 | 12.6 µM (active) | – |
| CCc1nnc2c3ccccc3nc(N3CCN(c4ccc(C)cc4C)CC3)n12 | inactive | – |
| Cc1ccccc1NC(=S)N(CCCN1CCOCC1)Cc1cccs1 | inactive | – |
| COc1cccc(NC(=O)C(=O)NCC(c2ccc3c(c2)OCO3)N2CCN(C)CC2)c1 (stereo unspecified) | inactive | – |
| Clc1ccccc1CSc1nnc(-c2ccco2)c(-c2ccco2)n1 | 22.4 µM (active) | – |
| CCc1ccc(CNC(=O)c2cc3c(=O)n(CC)c4ccccc4c3s2)cc1 | inactive | – |
| S=c1[nH]nc(-c2ccccc2)n1/N=C/c1c[nH]c2ccccc12 | 89.1 µM (active) | – |
| CCN(CC)c1ccc(NC(=O)CN2CCN(CC(=O)Nc3ccc(Cl)cc3)CC2)cc1 | 44.7 µM (active) | – |
| COc1ccc(-c2cn3c(n2)sc2cc(C(=O)Nc4ccccc4F)ccc23)cc1 | inactive | – |
| CCN(CC(=O)NC1CCS(=O)(=O)C1)c1nc(-c2cccnc2)nc2ccccc12 (stereo unspecified) | inactive | – |
| CCCNC(=O)c1ccc(Cn2c(SCC(N)=O)nc3ccccc3c2=O)cc1 | inactive | – |
| Cc1cccc(N2CCN(c3ccc(NC(=O)/C=C\C(=O)O)cc3)CC2)c1 | – | -14.3% [at 11.4 µM] (inactive) |
| CCOCCCNC(=O)c1c(NC(=O)Cc2coc3ccc(C)cc23)sc2c1CCC2 | inactive | – |
| COc1ccc(N2CCN(c3cc(C)nc4nncn34)CC2)cc1 | inactive | – |
| Cc1noc2ncnc(NCc3ccccc3Cl)c12 | inactive | – |
| CS(=O)(=O)c1ccc2c(c1)SC1=NC(=O)/C(=C/c3ccco3)C(=N)N12 | inactive | – |
| COc1cccc(CNC(=O)CSc2c3c(nc4cc(Cl)ccc24)CCCC3)c1 | inactive | – |

| SMILES | Potency | activity change, negative = inhibition |
| --- | --- | --- |
| OCCNCCOc1ccc(Cl)c(Cl)c1 | inactive | – |
| Cc1ccc(C)c2c1cc(C)c1nnc(SCC(=O)Nc3cccc(C(=O)O)c3)n12 | 12.6 µM (active) | – |
| CCOc1ccccc1NC(=O)CN1CCCN(Cc2cccc(Cl)c2)S1(=O)=O | inactive | – |
| Brc1ccc(/C=N/N2CCN(C3c4ccccc4-c4ccccc43)CC2)s1 | inactive | – |
| O=C1c2ccccc2C(=O)N1CCCc1nc(-c2ccccc2)no1 | inactive | – |
| COc1ccc(C2CC(=O)Oc3ccc(C(C)(C)C)cc32)cc1 (stereo unspecified) | inactive | – |
| COc1ccc(-n2nnc(-c3nsc(NC(=O)c4ccc(C)c(C)c4)n3)c2C)cc1Cl | inactive | – |
| COc1ccc(NC(=O)C(=O)NCc2ccco2)cc1 | inactive | – |
| O=C(CN1CCN(C/C=C/c2ccccc2)CC1)Nc1ccc(F)cc1F | inactive | – |
| Cc1ccc2cccc(NC(=O)c3ccc(OC(C)C)cc3)c2n1 | inactive | – |
| O=C(Nc1ccc(OC(F)(F)F)cc1)C1CCCN(S(=O)(=O)c2ccc(Br)s2)C1 (stereo unspecified) | inactive | – |
| COc1ccc(NC(=O)c2cc3cc(C)ccc3n2C)cc1 | inactive | – |
| O=C(C1COc2ccccc2O1)N(Cc1cccnc1)c1nc2c(F)cc(F)cc2s1 (stereo unspecified) | inactive | – |
| CC1CCCC(C)N1C(=O)CN1CCN(c2nc(-c3ccc(F)cc3)cs2)CC1 (stereo unspecified) | 79.4 µM (active) | – |
| Cc1cc(C)n(-c2ccc(NC(=O)C3CCCCN3C(=O)c3cccs3)cc2)n1 (stereo unspecified) | inactive | – |
| COc1ccc(Cl)cc1NC(=O)CN(C)CC(=O)Nc1ccc2c(c1)OCO2 | inactive | – |
| O=C(CC1SC(N2CCOCC2)=NC1=O)Nc1ccccc1F (stereo unspecified) | inactive | – |
| CCC(=O)N1c2ccccc2CC1C(=O)N1CCN(c2ccccc2)CC1 (stereo unspecified) | inactive | – |
| Cc1ccc(NC(=O)c2cc3cc(C)ccc3n2C)cc1 | inactive | – |
| O=C(Nc1nnc(S(=O)(=O)N2CCCc3ccccc32)s1)c1cccc(F)c1 | 50.1 µM (active) | – |
| COc1ccc(C(=O)Nc2nonc2-c2ccc(OC)c(OC)c2)cc1Cl | inactive | – |

| SMILES | Potency | activity change, negative = inhibition |
| --- | --- | --- |
| Cc1nnc(SCc2cc(=O)c3cc(F)ccc3[nH]2)n1C | inactive | – |
| CCOC(=O)c1c(C)[nH]c(C)c1S(=O)(=O)N(C)CC(=O)N1CCN(c2ccccc2)CC1 | inactive | – |
| COC(=O)c1sccc1S(=O)(=O)N(CC(=O)Nc1ccc(C)c(F)c1)c1ccc(C)c(C)c1 | inactive | – |
| O=C(NC(=O)c1ccccc1N1CCCCC1)Nc1ccc(Br)cc1 | inactive | – |
| CN(C)Cc1cn(-c2ccccc2)nc1-c1ccccc1 | inactive | – |
| COc1ccc(C(=O)COC(=O)c2ccc3ccccc3n2)cc1 | inactive | – |
| Cc1c(CN2CCC(CO)(CCOc3ccccc3)CC2)[nH]c2ccc(Cl)cc12 | 50.1 µM (active) | – |
| Oc1c(C=Nc2cccc3nsnc23)ccc2ccccc12 | 89.1 µM (active) | – |
| COc1ccc(OC)c(NC(=O)CN2CCCN(Cc3cc(C)ccc3C)S2(=O)=O)c1 | inactive | – |
| S=c1[nH]nc(COc2ccccc2)n1-c1ccccc1 | 12.6 µM (active) | – |
| CC1=C(C(N)=O)C(c2ccc3c(c2)OCO3)n2nc(-c3cccc(C)c3)nc2N1 (stereo unspecified) | inactive | – |
| Cc1c(NC(=O)Cc2ccccc2)cccc1-c1nc2cccnc2s1 | inactive | – |
| Cc1ccc(S(=O)(=O)NCCC(c2ccccc2)c2ccccc2)cc1C(=O)O | 79.4 µM (active) | – |
| O=C(CN1CCCCCC1)Nc1ccc(Br)cc1Br | inactive | – |
| O=C(Cn1c(=O)n(Cc2cccs2)c(=O)c2cccnc21)Nc1ccc(F)cc1 | inactive | – |
| COc1ccccc1C(=O)Nc1ccc(OCc2nnc3c4ccccc4c(C)nn23)cc1 | inactive | – |
| S=c1c2[nH]cnc2ncn1CCSc1ncnc2nc[nH]c12 | 12.6 µM (active) | – |
| Brc1ccc2c(c1)NC(c1cccnc1)=NC(c1ccccc1)=N2 | inactive | – |
| Cc1nnc(OCC(=O)NCCC2=CCCCC2)c2ccccc12 | inactive | – |
